{"source": "paper PMC11006913", "assay_in_all_cases": "PBM; 200 nM protein, PBS", "details_in_all_cases": "dsDNA, one strand shown", "key": {"[1]": {"target": "T1, NKX2-4 (Homo sapiens, UniProt Q9H2Z4 175-261, P217L)", "T1 sequence": "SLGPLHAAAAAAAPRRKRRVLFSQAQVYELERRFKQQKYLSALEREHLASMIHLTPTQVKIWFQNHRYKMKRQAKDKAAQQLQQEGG"}, "[2]": {"target": "T2, SIX6 (Homo sapiens, UniProt O95475 114-200, L167I)", "T2 sequence": "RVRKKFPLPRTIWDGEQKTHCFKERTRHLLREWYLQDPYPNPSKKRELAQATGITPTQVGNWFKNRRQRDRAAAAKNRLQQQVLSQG"}, "[3]": {"target": "T3, SIX6 (Homo sapiens, UniProt O95475 114-200, L143V)", "T3 sequence": "T2 sequence with L30V, I54L"}, "[4]": {"target": "T4, NKX2-4 (Homo sapiens, UniProt Q9H2Z4 175-261, T231S)", "T4 sequence": "T1 sequence with L43P, T57S"}, "[5]": {"target": "T5, SIX6 (Homo sapiens, UniProt O95475 114-200, H141N)", "T5 sequence": "T2 sequence with H28N, I54L"}, "[6]": {"target": "T6, SIX6 (Homo sapiens, UniProt O95475 114-200, T165P)", "T6 sequence": "T2 sequence with T52P, I54L"}, "[7]": {"target": "T7, SIX6 (Homo sapiens, UniProt O95475 114-200, L167M)", "T7 sequence": "T2 sequence with I54M"}, "[8]": {"target": "T8, NKX2-4 (Homo sapiens, UniProt Q9H2Z4 175-261)", "T8 sequence": "T1 sequence with L43P"}, "[9]": {"target": "T9, SIX6 (Homo sapiens, UniProt O95475 114-200, L143M)", "T9 sequence": "T2 sequence with L30M, I54L"}, "[10]": {"target": "T10, SIX6 (Homo sapiens, UniProt O95475 114-200, L143I)", "T10 sequence": "T2 sequence with L30I, I54L"}, "[11]": {"target": "T11, SIX6 (Homo sapiens, UniProt O95475 114-200, T165G)", "T11 sequence": "T2 sequence with T52G, I54L"}, "[12]": {"target": "T12, SIX6 (Homo sapiens, UniProt O95475 114-200, T139Q)", "T12 sequence": "T2 sequence with T26Q, I54L"}, "[13]": {"target": "T13, SIX6 (Homo sapiens, UniProt O95475 114-200, T165A)", "T13 sequence": "T2 sequence with T52A, I54L"}, "[14]": {"target": "T14, SIX6 (Homo sapiens, UniProt O95475 114-200, L167V)", "T14 sequence": "T2 sequence with I54V"}, "[15]": {"target": "T15, NKX2-4 (Homo sapiens, UniProt Q9H2Z4 175-261, R246Q)", "T15 sequence": "T1 sequence with L43P, R72Q"}, "[16]": {"target": "T16, SIX6 (Homo sapiens, UniProt O95475 114-200)", "T16 sequence": "T2 sequence with I54L"}, "[17]": {"target": "T17, SIX6 (Homo sapiens, UniProt O95475 114-200, T165I)", "T17 sequence": "T2 sequence with T52I, I54L"}, "[18]": {"target": "CRX (Homo sapiens, UniProt O43186 26-111)", "sequence (O43186 26-111)": "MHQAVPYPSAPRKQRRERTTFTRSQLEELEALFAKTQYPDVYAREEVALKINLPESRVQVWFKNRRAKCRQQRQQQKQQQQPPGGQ"}, "[19]": {"target": "CRX (Homo sapiens, UniProt O43186 26-111, E42D)", "sequence (O43186 26-111 E42D)": "as the sequence (O43186 26-111) above, with E17D counted along it"}, "[20]": {"target": "CRX (Homo sapiens, UniProt O43186 26-111, R41L)", "sequence (O43186 26-111 R41L)": "as the sequence (O43186 26-111) above, with R16L counted along it"}, "[21]": {"target": "HOXB6 (Homo sapiens, UniProt P17509 132-218)", "sequence (P17509 132-218)": "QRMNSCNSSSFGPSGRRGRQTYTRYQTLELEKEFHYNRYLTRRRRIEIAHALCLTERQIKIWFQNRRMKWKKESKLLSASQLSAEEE"}, "[22]": {"target": "HOXA4 (Homo sapiens, UniProt Q00056 201-287, W262R)", "sequence (Q00056 201-287 W262R)": "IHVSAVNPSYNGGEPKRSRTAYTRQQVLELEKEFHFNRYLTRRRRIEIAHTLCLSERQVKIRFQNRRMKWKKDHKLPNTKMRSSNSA"}, "[23]": {"target": "HOXA4 (Homo sapiens, UniProt Q00056 201-287, R217L)", "sequence (Q00056 201-287 R217L)": "as the sequence (Q00056 201-287 W262R) above, with R17L, R62W counted along it"}, "[24]": {"target": "HOXA4 (Homo sapiens, UniProt Q00056 201-287)", "sequence (Q00056 201-287)": "as the sequence (Q00056 201-287 W262R) above, with R62W counted along it"}, "[25]": {"target": "HOXA4 (Homo sapiens, UniProt Q00056 201-287, W262F)", "sequence (Q00056 201-287 W262F)": "as the sequence (Q00056 201-287 W262R) above, with R62F counted along it"}}, "note": "Numbering of substitutions follows the chain as printed.", "data": [{"sequence": "CCCTGCGC", "values": [{"measurement": "binding signal", "setting": "[1]", "value": "9.21 upbm affinity estimate (log intensity, higher = more binding, comparable within an allelic series)"}, {"measurement": "binding signal", "setting": "[2]", "value": "8.93 upbm affinity estimate (log intensity, higher = more binding, comparable within an allelic series)"}, {"measurement": "binding signal", "setting": "[3]", "value": "8.85 upbm affinity estimate (log intensity, higher = more binding, comparable within an allelic series)"}, {"measurement": "binding signal", "setting": "[4]", "value": "9.11 upbm affinity estimate (log intensity, higher = more binding, comparable within an allelic series)"}, {"measurement": "binding signal", "setting": "[5]", "value": "8.92 upbm affinity estimate (log intensity, higher = more binding, comparable within an allelic series)"}, {"measurement": "binding signal", "setting": "[6]", "value": "8.96 upbm affinity estimate (log intensity, higher = more binding, comparable within an allelic series)"}, {"measurement": "binding signal", "setting": "[7]", "value": "8.94 upbm affinity estimate (log intensity, higher = more binding, comparable within an allelic series)"}, {"measurement": "binding signal", "setting": "[8]", "value": "9.27 upbm affinity estimate (log intensity, higher = more binding, comparable within an allelic series)"}, {"measurement": "binding signal", "setting": "[9]", "value": "8.96 upbm affinity estimate (log intensity, higher = more binding, comparable within an allelic series)"}, {"measurement": "binding signal", "setting": "[10]", "value": "8.9 upbm affinity estimate (log intensity, higher = more binding, comparable within an allelic series)"}, {"measurement": "binding signal", "setting": "[11]", "value": "8.89 upbm affinity estimate (log intensity, higher = more binding, comparable within an allelic series)"}, {"measurement": "binding signal", "setting": "[12]", "value": "8.98 upbm affinity estimate (log intensity, higher = more binding, comparable within an allelic series)"}, {"measurement": "binding signal", "setting": "[13]", "value": "8.88 upbm affinity estimate (log intensity, higher = more binding, comparable within an allelic series)"}, {"measurement": "binding signal", "setting": "[14]", "value": "9 upbm affinity estimate (log intensity, higher = more binding, comparable within an allelic series)"}, {"measurement": "binding signal", "setting": "[15]", "value": "9.27 upbm affinity estimate (log intensity, higher = more binding, comparable within an allelic series)"}, {"measurement": "binding signal", "setting": "[16]", "value": "8.86 upbm affinity estimate (log intensity, higher = more binding, comparable within an allelic series)"}, {"measurement": "binding signal", "setting": "[17]", "value": "8.88 upbm affinity estimate (log intensity, higher = more binding, comparable within an allelic series)"}]}, {"sequence": "AGTGTGTC", "values": [{"measurement": "binding signal", "setting": "[18]", "value": "8.28 upbm affinity estimate (log intensity, higher = more binding, comparable within an allelic series)"}, {"measurement": "binding signal", "setting": "[19]", "value": "8.38 upbm affinity estimate (log intensity, higher = more binding, comparable within an allelic series)"}, {"measurement": "binding signal", "setting": "[20]", "value": "8.38 upbm affinity estimate (log intensity, higher = more binding, comparable within an allelic series)"}]}, {"sequence": "ACGGTCCG", "values": [{"measurement": "binding signal", "setting": "[18]", "value": "8.25 upbm affinity estimate (log intensity, higher = more binding, comparable within an allelic series)"}, {"measurement": "binding signal", "setting": "[19]", "value": "8.46 upbm affinity estimate (log intensity, higher = more binding, comparable within an allelic series)"}, {"measurement": "binding signal", "setting": "[20]", "value": "8.16 upbm affinity estimate (log intensity, higher = more binding, comparable within an allelic series)"}]}, {"sequence": "ATAATATC", "values": [{"measurement": "binding signal", "setting": "[18]", "value": "11.2 upbm affinity estimate (log intensity, higher = more binding, comparable within an allelic series)"}, {"measurement": "binding signal", "setting": "[19]", "value": "10.9 upbm affinity estimate (log intensity, higher = more binding, comparable within an allelic series)"}, {"measurement": "binding signal", "setting": "[20]", "value": "10.8 upbm affinity estimate (log intensity, higher = more binding, comparable within an allelic series)"}, {"measurement": "binding signal", "setting": "[21]", "value": "10.8 upbm affinity estimate (log intensity, higher = more binding, comparable within an allelic series)"}]}, {"sequence": "CAGTCCCG", "values": [{"measurement": "binding signal", "setting": "[1]", "value": "9.58 upbm affinity estimate (log intensity, higher = more binding, comparable within an allelic series)"}, {"measurement": "binding signal", "setting": "[22]", "value": "9.96 upbm affinity estimate (log intensity, higher = more binding, comparable within an allelic series)"}, {"measurement": "binding signal", "setting": "[4]", "value": "9.49 upbm affinity estimate (log intensity, higher = more binding, comparable within an allelic series)"}, {"measurement": "binding signal", "setting": "[8]", "value": "9.67 upbm affinity estimate (log intensity, higher = more binding, comparable within an allelic series)"}, {"measurement": "binding signal", "setting": "[23]", "value": "9.95 upbm affinity estimate (log intensity, higher = more binding, comparable within an allelic series)"}, {"measurement": "binding signal", "setting": "[24]", "value": "9.91 upbm affinity estimate (log intensity, higher = more binding, comparable within an allelic series)"}, {"measurement": "binding signal", "setting": "[15]", "value": "9.57 upbm affinity estimate (log intensity, higher = more binding, comparable within an allelic series)"}, {"measurement": "binding signal", "setting": "[25]", "value": "10 upbm affinity estimate (log intensity, higher = more binding, comparable within an allelic series)"}]}]}
